The results in this text go back to PubChem BioAssay (NCATS).

Test [1] has as its target Lysosomal acid glucosylceramidase (Homo sapiens) (UniProt P04062). Description: Glucocerebrosidase-p2 (AID 348; in the data active = potency below about 10 µM; also: potency is read from the fitted curve at half-maximal effect). The conditions noted are these: purified GBA, blue fluorogenic substrate, 40 min. In outline:
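Compounds titrated from 0.6 nM upwards against 0.2 nM enzyme in pH 5.9 citric acid/KH2PO4, taurocholate, tween-20; blue fluorogenic substrate 80 uM, 40 min room temperature, stopped and read Ex 365/Em 440 for AC50.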

A short description of test [2]: AP1 Signaling Pathway (AID 357). Also: % is scaled to controls: 0 for no effect and ±100 for the full control effect. The conditions noted are these: ME-180 AP-1-bla reporter, EGF-induced, beta-lactamase ratio, 5 h; at 7.69 µM (top of the series) unless noted. In outline: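 AP-1-bla ME-180 cells with beta-lactamase reporter under AP-1 response element, stimulated with EC50 EGF; compounds titrated, 5 hours at 37 degrees Celsius. CCF4 read at 460/530 nm ratio; positive and negative modulators judged by AC50.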

The target in test [3] is Cytochrome P450 1A2 (Homo sapiens) (UniProt P05177). Description: p450-cyp1a2 (AID 410; calls by dose curve; also: potency is read from the fitted curve at half-maximal effect;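 as to activity change, negative = inhibition: -100% = full effect of reference inhibitor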). The following applies: recombinant CYP1A2, luciferin-ME demethylation, luminescence; series mostly up to 57 µM. The essentials:
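Human CYP1A2 (20nM) demethylated Luciferin-ME at its Km (100uM) in 100mM KPO4. After 10 min compound preincubation, NADPH regeneration ran the reaction 60 min at room temperature. Luciferin was read by luminescence, normalized to 57 uM furafylline.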

The nature of test [4]: NFAT Signaling Pathway (AID 444).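 Also: carbachol stimulus at about its EC50 of 1 µM final; % is scaled to controls: 0 for no effect and ±100 for the full control effect.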 The conditions noted are these: Jurkat NFAT-bla M1, carbachol, beta-lactamase ratio, 5 h; at 7.69 µM (top of the series) unless noted. In outline:
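Jurkat cells carrying an NFAT-driven β-lactamase reporter and co-transfected muscarinic M1 receptor were treated with compound plus carbachol (1 uM final, an EC50 level) for 5 h at 37 °C. CCF4 loading followed for 1 h at RT; 460/530 nm ratio gave %activity.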

Test [5] concerns the target Glucocorticoid receptor (Homo sapiens) (UniProt P04150). Description: GR-GFP Redistribution (AID 450;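 active = compounds whose dose series gives a full or clear partial fitted curve of increased nuclear translocation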; also: potency is read from the fitted curve at half-maximal effect). The conditions noted are these: U2OS GR-GFP nuclear translocation, laser cytometry, 2 h.
The target is the same in test [6]. Kind of test: GR-EFC Redistribution (AID 451; calls by dose curve; also: potency is read from the fitted curve at half-maximal effect). The following applies: CHO-K1 GR-EFC translocation, beta-gal luminescence, 2 h. The essentials: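 CHO-K1 cells stably expressing nuclear-localized β-gal enzyme acceptor and GR fused C-terminally to the enzyme donor fragment; ligand-driven nuclear translocation restores β-gal by complementation. Compounds titrated up to 46 uM final, 2 h at 37 °C; luminescence read.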

Test [7] has as its target Mitogen-activated protein kinase 10 (Mus musculus) (UniProt Q61831). Kind of test: JNK3 AlphaScreen Assay (AID 530).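 Also: kinase came from lysate of stimulated human HepG2 cells; % is scaled to controls: 0 for no effect and ±100 for the full control effect.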 The conditions noted are these: JNK3 lysate, c-Jun phosphorylation; series mostly up to 57.1 µM. The essentials: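 JNK3 came from HepG2 lysates pre-activated with IL-1beta and TNF-alpha and phosphorylated biotinylated GST-cJun (1-79) at 10 uM ATP, pH 7.6, room temperature. Compounds were titrated. AlphaScreen signal used anti-phospho-cJun (Ser73) antibody.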
(In general: Bead proximity is the source of the signal in Alpha formats.)

Test [8] can be described thus: qHTS Assay for Identification of Small Molecule Agonists for Hypoxia Response Element Signaling Pathway (AID 914; active = well fitted activation curve with a large enough effect in the signal ratio, with a control signal flat, not every such curve was filed as active; the % refers to the signal ratio; also: potency is read from the fitted curve at half-maximal effect). The following applies: ME-180 HRE-bla reporter, beta-lactamase ratio, CoCl2, 17 h; activation: stronger effect = higher value. The essentials: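 A beta-lactamase reporter under hypoxia response element control in ME-180 cells served as the system. Compound titrations plus EC50 CoCl2 ran 17 h at 37 degrees Celsius; AC50 values were fitted from %Activity.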

Test [9] is described as follows: qHTS Assay for Lipid Storage Modulators (AID 1519; calls by dose curve). The conditions noted are these: Drosophila S3 cells, BODIPY lipid droplet/cell ratio, laser cytometry, cells loaded with oleic acid; for activity change, negative = inhibition: at 57.5 µM (top of the series). The essentials: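 Cells seeded at 5,000 per well were treated with compounds over a concentration series and loaded with oleic acid (400 uM, as added). Lipid droplet fluorescence (488 nm excitation, 500-530 nm channel) was read by laser-scanning cytometry and normalized to 20 uM Triacsin C.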

Test [10] can be described thus: Primary qHTS for small molecule stabilizers of the endoplasmic reticulum resident proteome: Secreted ER Calcium Modulated Protein (SERCaMP) assay (AID 1508630; active = well fitted curve in the direction sought with a large enough effect; an effect the other way counts as inactive or inconclusive; also: % is scaled to controls: 0 for no effect and ±100 for the full control effect). The conditions noted are these: SH-SY5Y GLuc-SERCaMP (Gaussia luciferase released on ER calcium loss) secretion, thapsigargin, luminescence; series mostly up to 38.4 µM. In outline: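 GLuc-SERCaMP-expressing SH-SY5Y cells, pretreated 16 h with compound, are challenged with thapsigargin to empty ER calcium stores; after 4 h, coelenterazine is added directly to the medium and luminescence is imaged.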

The target of test [11] is Cytochrome P450 2C9 (Homo sapiens) (UniProt P11712). Kind of test: qHTS Assay for Inhibitors and Substrates of Cytochrome P450 2C9 (AID 883; active = well fitted curve in the direction sought with a large enough effect; an effect the other way counts as inactive or inconclusive; also: % is scaled to controls: 0 for no effect and ±100 for the full control effect; nearly all actives have a fitted effect of over 60% in size). The following applies: recombinant CYP2C9, luciferin-H luminescence, 60 min; series mostly up to 57.1 µM. In outline:
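A luminogenic readout tracked human CYP2C9 (10nM) converting deoxyluciferin (100uM, at KM) in 25mM KPO4 during 60 min at 37C with regenerated NADPH. Values normalized to 57uM sulphaphenazole as complete inhibition.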

For test [12], the target named is Cytochrome P450 3A4 (Homo sapiens) (UniProt P08684). Description: qHTS Assay for Inhibitors and Substrates of Cytochrome P450 3A4 (AID 884; active = well fitted curve in the direction sought with a large enough effect; an effect the other way counts as inactive or inconclusive; also: potency is read from the fitted curve at half-maximal effect; nearly all actives have a fitted effect of over 50% in size). The conditions noted are these: recombinant CYP3A4, Luciferin-PPXE luminescence; series mostly up to 57.1 µM. In outline:
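20 nM human CYP3A4 with 25 uM Luciferin-PPXE (at KM) in 200 mM KPO4, preincubated 10 min with compound; NADPH regeneration started a 60 min RT reaction. Luciferin detected by luminescence, normalized to 57 uM ketoconazole as full inhibition.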

Test [13] shares this target. Kind of test: qHTS Assay for Activators of Cytochrome P450 3A4 (AID 885; active = well fitted curve in the direction sought with a large enough effect; an effect the other way counts as inactive or inconclusive; also: nearly all actives have a fitted effect of over 65% in size). The following applies: recombinant CYP3A4, Luciferin-PPXE luminescence, 60 min; series mostly up to 57.1 µM. In outline: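 Quantitative HTS format: compounds preincubated with 20nM human CYP3A4 and Luciferin-PPXE substrate at KM, reaction started by NADPH regeneration, stopped after 60 min, luciferase luminescence read 20 min later.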
(In general: qHTS replaces the single test concentration by a dilution series.)

Test [14] deals with Cytochrome P450 2C19 (Homo sapiens) (UniProt P33261). Kind of test: qHTS Assay for Inhibitors and Substrates of Cytochrome P450 2C19 (AID 899; active = well fitted curve in the direction sought with a large enough effect; an effect the other way counts as inactive or inconclusive; also: potency is read from the fitted curve at half-maximal effect; nearly all actives have a fitted effect of over 60% in size). The following applies: recombinant CYP2C19, luciferin-H EGE luminescence; series mostly up to 57.1 µM. In outline: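 NADPH-dependent conversion of Luciferin-H EGE (10uM, at KM) by 5nM enzyme in 50mM KPO4, 60 min at 37C following 10 min compound preincubation. Stopped with luciferin detection buffer; luminescence read after 20 min.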

The nature of test [15]: Stat Signaling Pathway (AID 446). The following applies: ME-180 (cervical carcinoma) SIE beta-lactamase reporter, IL-6 stimulated, 5 h; at 7.69 µM (top of the series) unless noted. The essentials: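 IL-6/STAT signaling read in ME-180 cells via an SIE beta-lactamase reporter. Stimulus was 40 pM IL-6 (its AC50) for 5 hrs, so both activation and inhibition register.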
Test [16] deals with 3',5'-cyclic-AMP phosphodiesterase 4B (Homo sapiens) (UniProt Q07343). Kind of test: qHTS Assay for Inhibitors of PDE-IV (AID 607; active = well fitted activation curve with a large enough effect in the main read-out, with a control signal flat, not every such curve was filed as active; also: % of control where 0% means no effect). The following applies: HEK293 ACTOne CNG channel cells, membrane potential fluorescence; series mostly up to 22.9 µM. The essentials:
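Live HEK293 cells with a modified cyclic nucleotide-gated (CNG) channel report intracellular cAMP via membrane-potential dye fluorescence (ex 535/em 590 nm). Endogenous PDE-IV was targeted. Compounds were tested at up to 22.9 uM final; RO 20-1724 100 uM served as control.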

Test [17] deals with Cytochrome P450 2D6 (Homo sapiens) (UniProt P10635). Description: qHTS Assay for Inhibitors and Substrates of Cytochrome P450 2D6 (AID 891; active = well fitted curve in the direction sought with a large enough effect; an effect the other way counts as inactive or inconclusive; also: potency is read from the fitted curve at half-maximal effect; nearly all actives have a fitted effect of over 60% in size). The following applies: recombinant CYP2D6, luciferin-ME EGE luminescence; series mostly up to 57.1 µM. In outline:
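Human CYP2D6 (5 nM) with 30 uM Luciferin-ME EGE (at Km) in 100 mM KPO4, compound preincubated 10 min, then NADPH regeneration system for 60 min at room temperature. Luciferin read by luminescence; normalized to 1.43 uM quinidine.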

The mark [18] stands for this setting: measured here: cell count channel max response.
Where [19] appears, read: measured here: lipid channel max response.

Inconclusive results are not listed. Activity calls are given as the source filed them. Unless noted, calls follow the shape of the dose curve; as a rule, active = well fitted curve in either direction with a large enough effect (not every such curve was filed as active); inconclusive = small, poorly fitted or top-dose-only effect, or another doubt; inactive = flat fitted curve, though single readings scatter.

Sequence of 3',5'-cyclic-AMP phosphodiesterase 4B (Homo sapiens) (Q07343 whole entry, looked up): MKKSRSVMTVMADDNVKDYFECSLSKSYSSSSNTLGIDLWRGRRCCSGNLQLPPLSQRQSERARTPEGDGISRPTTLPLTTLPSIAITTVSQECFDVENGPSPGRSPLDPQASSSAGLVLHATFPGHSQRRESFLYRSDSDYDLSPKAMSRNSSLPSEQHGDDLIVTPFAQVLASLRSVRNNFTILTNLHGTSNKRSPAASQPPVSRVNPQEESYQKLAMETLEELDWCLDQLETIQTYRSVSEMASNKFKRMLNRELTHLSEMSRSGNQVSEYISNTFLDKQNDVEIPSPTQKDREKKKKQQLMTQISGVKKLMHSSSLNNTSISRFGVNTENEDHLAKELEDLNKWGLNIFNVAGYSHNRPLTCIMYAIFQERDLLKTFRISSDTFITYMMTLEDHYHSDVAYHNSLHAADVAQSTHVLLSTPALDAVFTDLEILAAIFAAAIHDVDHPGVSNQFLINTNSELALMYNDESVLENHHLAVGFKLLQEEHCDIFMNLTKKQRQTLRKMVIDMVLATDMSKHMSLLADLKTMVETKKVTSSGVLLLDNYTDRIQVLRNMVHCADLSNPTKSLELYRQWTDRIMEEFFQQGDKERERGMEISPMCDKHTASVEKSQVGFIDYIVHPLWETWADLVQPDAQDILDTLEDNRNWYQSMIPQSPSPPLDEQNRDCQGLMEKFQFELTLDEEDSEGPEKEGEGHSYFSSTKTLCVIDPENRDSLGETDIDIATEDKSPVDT
Sequence of Lysosomal acid glucosylceramidase (Homo sapiens) (P04062 whole entry, looked up): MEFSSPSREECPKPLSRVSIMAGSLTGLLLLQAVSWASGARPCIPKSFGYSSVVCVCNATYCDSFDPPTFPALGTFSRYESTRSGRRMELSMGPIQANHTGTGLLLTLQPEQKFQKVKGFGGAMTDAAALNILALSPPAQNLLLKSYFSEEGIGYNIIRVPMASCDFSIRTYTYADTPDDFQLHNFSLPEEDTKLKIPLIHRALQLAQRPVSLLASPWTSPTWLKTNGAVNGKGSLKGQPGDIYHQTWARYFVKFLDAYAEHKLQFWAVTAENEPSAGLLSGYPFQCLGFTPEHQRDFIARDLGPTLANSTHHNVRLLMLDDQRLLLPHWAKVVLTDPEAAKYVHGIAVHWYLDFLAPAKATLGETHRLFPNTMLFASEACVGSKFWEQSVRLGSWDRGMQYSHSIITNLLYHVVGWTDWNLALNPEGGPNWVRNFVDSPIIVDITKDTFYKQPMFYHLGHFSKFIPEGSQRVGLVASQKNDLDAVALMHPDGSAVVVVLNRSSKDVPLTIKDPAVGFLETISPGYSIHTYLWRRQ
Sequence of Glucocorticoid receptor (Homo sapiens) (P04150 whole entry, looked up, the tested form may be a part): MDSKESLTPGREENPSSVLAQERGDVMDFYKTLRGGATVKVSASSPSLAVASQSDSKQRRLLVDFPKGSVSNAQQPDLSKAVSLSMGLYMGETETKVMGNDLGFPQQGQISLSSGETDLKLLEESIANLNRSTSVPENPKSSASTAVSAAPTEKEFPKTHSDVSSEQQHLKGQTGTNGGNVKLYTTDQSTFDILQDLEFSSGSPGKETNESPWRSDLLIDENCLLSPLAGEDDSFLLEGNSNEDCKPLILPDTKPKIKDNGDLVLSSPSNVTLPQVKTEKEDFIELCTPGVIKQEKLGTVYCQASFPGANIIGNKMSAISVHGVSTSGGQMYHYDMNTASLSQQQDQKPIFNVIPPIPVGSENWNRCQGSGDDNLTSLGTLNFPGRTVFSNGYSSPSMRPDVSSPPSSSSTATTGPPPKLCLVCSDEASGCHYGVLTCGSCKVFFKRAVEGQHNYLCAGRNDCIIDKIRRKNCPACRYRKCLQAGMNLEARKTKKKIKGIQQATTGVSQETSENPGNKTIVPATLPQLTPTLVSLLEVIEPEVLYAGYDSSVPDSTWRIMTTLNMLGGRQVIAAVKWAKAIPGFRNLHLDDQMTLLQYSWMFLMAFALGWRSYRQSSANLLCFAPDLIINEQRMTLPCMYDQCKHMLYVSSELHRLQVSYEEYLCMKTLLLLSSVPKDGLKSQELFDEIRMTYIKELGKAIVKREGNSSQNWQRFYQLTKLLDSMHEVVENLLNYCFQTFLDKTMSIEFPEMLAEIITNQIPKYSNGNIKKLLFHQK
Sequence of Cytochrome P450 1A2 (Homo sapiens) (P05177 whole entry, looked up): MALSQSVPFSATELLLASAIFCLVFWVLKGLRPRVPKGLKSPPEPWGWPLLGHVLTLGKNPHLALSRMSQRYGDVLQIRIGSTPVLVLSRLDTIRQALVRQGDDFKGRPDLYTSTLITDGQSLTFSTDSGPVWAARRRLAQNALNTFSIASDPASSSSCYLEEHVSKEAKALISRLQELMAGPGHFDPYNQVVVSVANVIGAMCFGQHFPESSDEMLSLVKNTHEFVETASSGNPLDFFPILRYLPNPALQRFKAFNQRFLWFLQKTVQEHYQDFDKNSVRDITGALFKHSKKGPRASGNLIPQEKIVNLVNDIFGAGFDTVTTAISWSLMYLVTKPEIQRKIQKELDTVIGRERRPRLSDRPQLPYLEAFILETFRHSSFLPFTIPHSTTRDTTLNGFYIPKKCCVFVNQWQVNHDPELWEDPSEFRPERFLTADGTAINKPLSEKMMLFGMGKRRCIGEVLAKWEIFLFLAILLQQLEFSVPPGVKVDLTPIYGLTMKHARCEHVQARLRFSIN
Sequence of Cytochrome P450 3A4 (Homo sapiens) (P08684 whole entry, looked up): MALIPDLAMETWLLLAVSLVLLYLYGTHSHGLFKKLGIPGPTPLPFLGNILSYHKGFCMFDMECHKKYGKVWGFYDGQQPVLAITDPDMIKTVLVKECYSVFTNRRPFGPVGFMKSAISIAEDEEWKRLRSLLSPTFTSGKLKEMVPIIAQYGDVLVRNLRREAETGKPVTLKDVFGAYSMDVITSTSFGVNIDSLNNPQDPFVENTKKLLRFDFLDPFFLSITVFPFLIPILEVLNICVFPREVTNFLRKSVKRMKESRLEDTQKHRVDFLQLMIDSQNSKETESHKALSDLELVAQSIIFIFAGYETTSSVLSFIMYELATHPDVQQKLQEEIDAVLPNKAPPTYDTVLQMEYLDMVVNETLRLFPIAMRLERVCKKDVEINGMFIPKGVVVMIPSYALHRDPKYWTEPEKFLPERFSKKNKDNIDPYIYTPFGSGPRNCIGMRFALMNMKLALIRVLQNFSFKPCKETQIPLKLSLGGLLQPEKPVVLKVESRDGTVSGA
Sequence of Cytochrome P450 2C9 (Homo sapiens) (P11712 whole entry, looked up): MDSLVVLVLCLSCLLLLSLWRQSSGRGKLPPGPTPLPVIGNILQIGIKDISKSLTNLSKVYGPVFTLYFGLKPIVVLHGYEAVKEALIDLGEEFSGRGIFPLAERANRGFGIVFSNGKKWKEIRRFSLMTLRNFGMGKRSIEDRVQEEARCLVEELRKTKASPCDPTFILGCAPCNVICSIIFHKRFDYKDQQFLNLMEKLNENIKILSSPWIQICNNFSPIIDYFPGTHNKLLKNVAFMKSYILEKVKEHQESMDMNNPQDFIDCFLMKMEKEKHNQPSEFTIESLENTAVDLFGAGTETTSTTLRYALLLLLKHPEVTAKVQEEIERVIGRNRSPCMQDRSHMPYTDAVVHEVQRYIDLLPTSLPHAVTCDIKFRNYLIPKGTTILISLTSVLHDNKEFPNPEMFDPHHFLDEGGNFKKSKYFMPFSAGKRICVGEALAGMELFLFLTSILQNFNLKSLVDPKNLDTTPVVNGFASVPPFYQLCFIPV
Sequence of Cytochrome P450 2C19 (Homo sapiens) (P33261 whole entry, looked up): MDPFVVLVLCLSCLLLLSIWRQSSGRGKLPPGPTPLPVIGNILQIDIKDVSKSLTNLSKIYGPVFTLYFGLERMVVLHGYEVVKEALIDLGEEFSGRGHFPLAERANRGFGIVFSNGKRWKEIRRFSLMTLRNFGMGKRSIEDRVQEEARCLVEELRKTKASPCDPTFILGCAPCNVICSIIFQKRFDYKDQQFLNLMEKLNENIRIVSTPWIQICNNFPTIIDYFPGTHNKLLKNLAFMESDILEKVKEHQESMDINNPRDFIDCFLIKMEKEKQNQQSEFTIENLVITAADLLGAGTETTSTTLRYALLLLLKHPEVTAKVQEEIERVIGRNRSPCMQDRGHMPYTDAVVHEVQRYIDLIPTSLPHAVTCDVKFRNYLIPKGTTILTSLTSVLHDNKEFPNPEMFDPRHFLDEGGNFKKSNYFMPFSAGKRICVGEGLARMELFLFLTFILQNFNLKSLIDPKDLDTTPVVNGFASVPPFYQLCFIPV
Sequence of Cytochrome P450 2D6 (Homo sapiens) (P10635 whole entry, looked up): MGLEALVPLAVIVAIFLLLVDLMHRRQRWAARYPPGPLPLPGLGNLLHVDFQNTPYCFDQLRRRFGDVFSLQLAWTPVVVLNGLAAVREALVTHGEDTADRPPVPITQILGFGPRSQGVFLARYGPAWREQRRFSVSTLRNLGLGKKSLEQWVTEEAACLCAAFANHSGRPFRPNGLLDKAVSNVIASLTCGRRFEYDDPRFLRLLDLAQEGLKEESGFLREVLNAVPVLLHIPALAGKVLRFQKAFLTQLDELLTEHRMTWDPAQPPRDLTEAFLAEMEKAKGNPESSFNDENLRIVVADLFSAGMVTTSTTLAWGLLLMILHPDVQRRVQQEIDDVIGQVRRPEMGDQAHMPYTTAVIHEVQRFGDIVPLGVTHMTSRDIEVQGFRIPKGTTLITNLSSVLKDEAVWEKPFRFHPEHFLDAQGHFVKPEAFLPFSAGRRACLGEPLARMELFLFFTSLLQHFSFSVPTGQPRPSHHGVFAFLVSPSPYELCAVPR

On to `O=c1c(-c2cc(F)cc(F)c2)nc2cnc(N3CCOCC3)nc2n1C1CC1`, for which the Potency in test [1] was > 11.4 µM (inactive); in test [3] it was 1 µM (active); in test [5], > 9.22 µM (inactive); in test [6], > 46 µM (inactive); in [8], 1.58 µM (active). The activity change, negative = inhibition was 7.91% (inactive) in test [2], 6.75% (inactive) in test [4] and 0.7% (inactive) in [9]. Moreover, the compound was called inactive in test [7]. Moreover, the max response in test [9] (setting [18]) stood at 9.59%; in [9] (setting [19]), 11.7%. The Potency entry in test [10] was “inactive”.
As for `Cc1nc2cnc(N(C)C)nc2n(Cc2ccc(F)cc2)c1=O`, the Potency in test [1] was > 11.4 µM (inactive); in test [3] it was 2 µM (active); in test [5] it was > 9.22 µM (inactive); in [6] it was > 46 µM (inactive); in [12] it was 0.0251 µM (active); in test [14], 1.58 µM (active). Moreover, the activity change, negative = inhibition in [2] is 3.79% (inactive); in test [4], 1.01% (inactive); in test [9] it was 5.88% (inactive). The result in test [7] was inactive. Besides, the Potency entry in [11], in [13] and in test [10] was “inactive” throughout. Moreover, the max response in [9] (setting [18]) was 15%; in test [9] (setting [19]) it was 21.5%.
As for `COc1ccccc1CN1CC[C@@]2(CCCN(C(=O)c3cccc(F)c3)C2)C1`, the Potency was > 11.4 µM (inactive) in test [1] and > 46 µM (inactive) in [6]. The activity change, negative = inhibition in test [4] was -10.9% (inactive); in test [9] it was 5.1% (inactive). Moreover, in test [15], the activity, negative = inhibition is 10.2% (inactive). Moreover, the compound was called inactive in [7]. The Potency entry in test [16] and in test [10] was “inactive” each time. Moreover, the max response in [9] (setting [18]) was 15.7%; in test [9] (setting [19]) it was 25%.
Consider `CS(=O)(=O)N1CCC2(CC1)CN(c1ccncc1)C2`, for which the Potency in test [1] is > 11.4 µM (inactive). The activity change, negative = inhibition in [2] is -2.13% (inactive); in test [4] it was -17.7% (inactive); in test [9], 4.12% (inactive). In addition, the Potency result in test [3], in [16] and in test [10] was “inactive” in each case. For the same compound, in test [15], the activity, negative = inhibition is -0.0709% (inactive). Besides, in [7], the call was inactive. Also, the max response in test [9] (setting [18]) is -19.4%; in [9] (setting [19]) it was -21.8%.
Consider `CC(=O)N1CCC[C@@]2(CCN(Cc3cc(C(F)(F)F)cc(C(F)(F)F)c3)C2)C1`, for which the Potency was > 11.4 µM (inactive) in test [1] and > 46 µM (inactive) in test [6]. In addition, the activity change, negative = inhibition in test [2] was -5.47% (inactive); in test [4], 20.4% (inactive); in test [9] it was 5.56% (inactive). The activity, negative = inhibition in test [15] is -6.41% (inactive). The Potency result in test [16] and in test [10] was “inactive” throughout. For the same compound, the max response in test [9] (setting [18]) came to 8.88%; in test [9] (setting [19]) it was 18.9%.
Regarding `O=C(c1cnccn1)N1CCC[C@@]2(CCN(Cc3cc(C(F)(F)F)cc(C(F)(F)F)c3)C2)C1`, the figures for the Potency in [1], in test [12] and in test [17] were > 11.4 µM (inactive), 7.94 µM (active) and 3.16 µM (active), respectively. Moreover, the Potency entry in test [3], in test [16], in [13] and in [10] was “inactive” in each case. The activity change, negative = inhibition in test [4] is 16.8% (inactive); in [9], 4.01% (inactive). For the same compound, the activity, negative = inhibition in [15] was 2.8% (inactive). The compound was classed as inactive in test [7]. In addition, the max response in test [9] (setting [18]) was determined as 14.7%; in test [9] (setting [19]) it was 20.7%.
Take `COc1ccc(-c2nc3cnc(N4CCNCC4)nc3n(Cc3ccc(F)cc3)c2=O)cc1`: the Potency in test [1] was > 11.4 µM (inactive); in test [5], > 9.22 µM (inactive); in [6] it was > 46 µM (inactive). The values for the activity change, negative = inhibition in test [2], in [4] and in test [9] were 83.5% [activator] (active), 88% [activator] (active) and 4.56% (inactive), respectively. The Potency entry in test [3], in test [11], in [13] and in test [10] was “inactive” in each case. In addition, the result in test [7] was inactive. For the same compound, the max response in test [9] (setting [18]) was determined as 15.2%; in test [9] (setting [19]), 24.4%.
